Drawing on PubChem BioAssay (NCI), this text covers growth inhibition for 9 molecules.

About 79,000 compounds went through this panel and 15% of them were active in at least one assay; those are over-represented in the sample as a whole. Values without a mark were called inactive. The source made the active and inactive calls. Rule as the data show it: active = growth inhibition above about 70%; inactive = the rest.

Assay [1] is described as follows: NCI Yeast Anticancer Drug Screen. Data for the rad50 strain (AID 155).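 Also: 0% = growth of vehicle-only cultures of the same strain.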 Conditions: S. cerevisiae rad50 strain growth inhibition, active compounds read high. The gist of the method: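 Genetically altered yeast (DNA repair pathway); compound treatment; growth inhibition vs vehicle ctrl.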
Assay [2] can be described thus: NCI Yeast Anticancer Drug Screen. Data for the mec2-1 strain (AID 157). Conditions: S. cerevisiae mec2-1 strain, active compounds read high. In a few lines:
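Cells of the genetically defined mec2-1 yeast strain are incubated with test compound. Inhibition of growth is calculated against vehicle-treated controls.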

The nature of assay [3]: NCI Yeast Anticancer Drug Screen. Data for the sgs1 mgt1 strain (AID 161).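 Also: 0% = growth of cultures given vehicle only.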 The settings on record: S. cerevisiae sgs1 mgt1 strain, active compounds read high. The gist of the method:
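Inhibition of yeast growth, normalised to vehicle-treated controls, is reported for a strain bearing genetic alterations in DNA damage repair.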

Assay [4] can be described thus: NCI Yeast Anticancer Drug Screen. Data for the cln2 rad14 strain (AID 165).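 Also: 0% = growth equal to vehicle treated cultures.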 The settings on record: S. cerevisiae cln2 rad14 strain, active compounds read high. The gist of the method:
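The screen exposed genetically defined yeast (cln2 rad14) to test compounds and scored growth inhibition relative to vehicle-treated controls.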

A short description of assay [5]: NCI Yeast Anticancer Drug Screen. Data for the bub3 strain (AID 167). The settings on record: S. cerevisiae bub3 mutant strain, active compounds read high. The gist of the method:
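Yeast carrying a defined mutation is treated with each compound, and growth is compared with that of vehicle-exposed cells to give inhibition.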

Assay [6] is described as follows: NCI Yeast Anticancer Drug Screen. Data for the mlh1 rad18 strain (AID 175). The settings on record: S. cerevisiae mlh1 rad18 strain growth inhibition, active compounds read high. The gist of the method: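 Compound-treated yeast growth, normalised to vehicle controls. Strain bears defined DNA repair mutations.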
The mark [7] stands for this setting: at 5.0 µM (retest, dose inferred, filed as 0.5).
Where [8] appears, read: at 50.0 µM (retest, dose inferred, filed as 5.0).

Regarding `O=C(CNC(=O)OCc1ccccc1)Oc1ccc([N+](=O)[O-])cc1`, the growth inhibition is -9% in assay [1] (setting [7]); -1% in assay [1] (setting [8]); 22.1% in assay [1] (at 50.0 µM); -1% in assay [2] (setting [7]); 38% in assay [2] (setting [8]); 58.4% in assay [2] (at 50.0 µM). In addition, the growth inhibition in assay [3] (setting [7]) is 3%; in assay [3] (setting [8]), 7%; in assay [3] (at 50.0 µM) it was 48.6%; in assay [4] (setting [7]), -42%; in assay [4] (setting [8]), -56%; in assay [4] (at 50.0 µM), -60.2%. Also, the growth inhibition was -5% in assay [5] (setting [7]); 0% in assay [5] (setting [8]); 64.2% in assay [5] (at 50.0 µM); 12% in assay [6] (setting [7]); 36% in assay [6] (setting [8]); 73.7% (active) in assay [6] (at 50.0 µM).

With `O=S(=O)(Nc1ccnn1-c1ccccc1)c1ccc(N=Cc2c3ccccc3nc3cc(Cl)ccc23)cc1`, the growth inhibition is 22% in assay [1] (setting [7]); 29% in assay [1] (setting [8]); 96.8% (active) in assay [1] (at 50.0 µM); 12% in assay [2] (setting [7]); 12% in assay [2] (setting [8]); 96.7% (active) in assay [2] (at 50.0 µM). The growth inhibition is 10% in assay [3] (setting [7]); 7% in assay [3] (setting [8]); 96.4% (active) in assay [3] (at 50.0 µM); -1% in assay [4] (setting [7]); -1% in assay [4] (setting [8]); 68.7% in assay [4] (at 50.0 µM). The growth inhibition is 17% in assay [5] (setting [7]); 17% in assay [5] (setting [8]); 67.9% in assay [5] (at 50.0 µM); 10% in assay [6] (setting [7]); 19% in assay [6] (setting [8]); 97.5% (active) in assay [6] (at 50.0 µM).

As for `CC1=NC(=Cc2ccc(Cl)cc2)C(=O)N1n1c(-c2ccccc2)nc2ccccc2c1=O`, the growth inhibition was -8% in assay [1] (setting [7]); 59% in assay [1] (setting [8]); 67.3% in assay [1] (at 50.0 µM); -10% in assay [2] (setting [7]); 83% (active) in assay [2] (setting [8]); 70.2% (active) in assay [2] (at 50.0 µM). Also, the growth inhibition is -7% in assay [3] (setting [7]); 71% (active) in assay [3] (setting [8]); 86% (active) in assay [3] (at 50.0 µM); -24% in assay [4] (setting [7]); 83% (active) in assay [4] (setting [8]); 80% (active) in assay [4] (at 50.0 µM). Further, the growth inhibition in assay [5] (setting [7]) was -6%; in assay [5] (setting [8]) it was 87% (active); in assay [5] (at 50.0 µM) it was 82% (active); in assay [6] (setting [7]), 5%; in assay [6] (setting [8]), 59%; in assay [6] (at 50.0 µM) it was 81.5% (active).

For the molecule `CCN(CC)c1ccc(SC#N)cc1`, the growth inhibition in assay [1] (setting [7]) was 1%; in assay [1] (setting [8]), 93% (active); in assay [1] (at 50.0 µM), 91.2% (active); in assay [2] (setting [7]), -39%; in assay [2] (setting [8]), 94% (active); in assay [2] (at 50.0 µM), 95.1% (active). The growth inhibition was 0% in assay [3] (setting [7]); 95% (active) in assay [3] (setting [8]); 58% in assay [3] (at 50.0 µM); -3% in assay [4] (setting [7]); 88% (active) in assay [4] (setting [8]); 90.2% (active) in assay [4] (at 50.0 µM). Moreover, the growth inhibition in assay [5] (setting [7]) was 10%; in assay [5] (setting [8]), 96% (active); in assay [5] (at 50.0 µM), 97.5% (active); in assay [6] (setting [7]), -3%; in assay [6] (setting [8]), 95% (active); in assay [6] (at 50.0 µM) it was 93.6% (active).

For the molecule `O=C([O-])c1ccc([I+]c2ccccc2)cc1`, the growth inhibition was 9% in assay [1] (setting [7]); 65% in assay [1] (setting [8]); 57% in assay [1] (at 50.0 µM); 8% in assay [2] (setting [7]); 72% (active) in assay [2] (setting [8]); 41.8% in assay [2] (at 50.0 µM). For the same molecule, the growth inhibition in assay [3] (setting [7]) is 18%; in assay [3] (setting [8]), 67%; in assay [3] (at 50.0 µM), 48.1%; in assay [4] (setting [7]), 1%; in assay [4] (setting [8]), 47%; in assay [4] (at 50.0 µM), 65.7%. For the same molecule, the growth inhibition was 12% in assay [5] (setting [7]); 79% (active) in assay [5] (setting [8]); 47% in assay [5] (at 50.0 µM); 10% in assay [6] (setting [7]); 80% (active) in assay [6] (setting [8]); 80.9% (active) in assay [6] (at 50.0 µM).

As for `CN(C)CCC1(C2=CCCC2)CC/C(=C\c2ccccc2Cl)C1=O` (configuration not stated), the growth inhibition was -1% in assay [1] (setting [7]); 60% in assay [1] (setting [8]); 69.3% in assay [1] (at 50.0 µM); -18% in assay [2] (setting [7]); 28% in assay [2] (setting [8]); 22.6% in assay [2] (at 50.0 µM). The growth inhibition is 0% in assay [3] (setting [7]); 62% in assay [3] (setting [8]); 42.4% in assay [3] (at 50.0 µM); -10% in assay [4] (setting [7]); 51% in assay [4] (setting [8]); 73% (active) in assay [4] (at 50.0 µM). Moreover, the growth inhibition in assay [5] (setting [7]) was 19%; in assay [5] (setting [8]), 76% (active); in assay [5] (at 50.0 µM), 36.5%; in assay [6] (setting [7]) it was 4%; in assay [6] (setting [8]) it was 92% (active); in assay [6] (at 50.0 µM), 87.8% (active).

In the case of `COC1/C=C/OC2(C)Oc3c(C)c(O)c4c(c3C2=O)C(=O)C=C(NC(=O)/C(C)=C\C=C\C(C)C(OC=O)C(C)C(O)C(C)C(OC(C)=O)C1C)C4=O` (configuration not stated), the growth inhibition in assay [1] (setting [7]) was -15%; in assay [1] (setting [8]), -4%; in assay [1] (at 50.0 µM) it was 47%; in assay [2] (setting [7]), 1%; in assay [2] (setting [8]), 3%; in assay [2] (at 50.0 µM), 53.5%. For the same molecule, the growth inhibition is -12% in assay [3] (setting [7]); 29% in assay [3] (setting [8]); 52.5% in assay [3] (at 50.0 µM); -5% in assay [4] (setting [7]); 3% in assay [4] (setting [8]); 79% (active) in assay [4] (at 50.0 µM). In addition, the growth inhibition was -8% in assay [5] (setting [7]); 5% in assay [5] (setting [8]); 49.6% in assay [5] (at 50.0 µM); 11% in assay [6] (setting [7]); 27% in assay [6] (setting [8]); 55.7% in assay [6] (at 50.0 µM).

For `Cc1ccc(S(=O)(=O)n2c3c(c4ccccc42)CCN2C(=O)C(S(=O)(=O)c4ccccc4)=CCC32)cc1` (configuration not stated), the growth inhibition in assay [1] (setting [7]) was 65%; in assay [1] (setting [8]), 97% (active); in assay [1] (at 50.0 µM), 94.6% (active); in assay [2] (setting [7]), 71% (active); in assay [2] (setting [8]), 98% (active); in assay [2] (at 50.0 µM), 95.7% (active). Moreover, the growth inhibition is 74% (active) in assay [3] (setting [7]); 98% (active) in assay [3] (setting [8]); 97.5% (active) in assay [3] (at 50.0 µM); 71% (active) in assay [4] (setting [7]); 98% (active) in assay [4] (setting [8]); 97.9% (active) in assay [4] (at 50.0 µM). Moreover, the growth inhibition in assay [5] (setting [7]) was 29%; in assay [5] (setting [8]), 97% (active); in assay [5] (at 50.0 µM) it was 97.5% (active); in assay [6] (setting [7]), 78% (active); in assay [6] (setting [8]) it was 97% (active); in assay [6] (at 50.0 µM), 95.8% (active).

Take `Cc1ccc(C)c(NC(=O)CC2SC(=Nc3ccccc3Cl)NC2=O)c1` (configuration not stated): the growth inhibition in assay [1] (setting [7]) was 23%; in assay [1] (setting [8]), 65%; in assay [1] (at 50.0 µM), 79% (active); in assay [2] (setting [7]), 24%; in assay [2] (setting [8]), 60%; in assay [2] (at 50.0 µM) it was 58.9%. Besides, the growth inhibition in assay [3] (setting [7]) is 25%; in assay [3] (setting [8]) it was 91% (active); in assay [3] (at 50.0 µM), 65.3%; in assay [4] (setting [7]) it was 23%; in assay [4] (setting [8]), 55%; in assay [4] (at 50.0 µM), 78% (active). Moreover, the growth inhibition is 33% in assay [5] (setting [7]); 85% (active) in assay [5] (setting [8]); 75.9% (active) in assay [5] (at 50.0 µM); 31% in assay [6] (setting [7]); 82% (active) in assay [6] (setting [8]); 64.5% in assay [6] (at 50.0 µM).
